Hits are enriched below; roughly 1% of the tested compounds scored in any of these assays.
RXFP1 ag: qHTS Assay for Agonists of the Relaxin Receptor RXFP1. Relaxin receptor 1 (Homo sapiens), Q9HBX9. HEK293T-RXFP1 cAMP TR-FRET, 30 min; response scale: percent of porcine relaxin response, buffer zero. Potency, µM (highest dose often 57.5 µM), actives largely listed as activators. hit rate 0.3% among 370,000. AID 2676, 2010; active = well fitted activation curve with a large enough effect; inconclusive = small, poorly fitted or top-dose-only effect; note: nearly all actives have a fitted effect of over 60% in size
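HEK293T cells stably expressing RXFP1 were pretreated with the PDE4 inhibitor Ro 20174, exposed to compounds for 30 min at 37C, lysed, and cAMP was read by TR-FRET. Data normalized to buffer (basal) and 29 nM porcine relaxin (100%).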
gsp agonist: qHTS for Agonist of gsp, the Etiologic Mutation Responsible for Fibrous Dysplasia/McCune-Albright Syndrome: qHTS; Potency, µM (titrated, usually from 76.9 µM), hits mostly activators; hit rate 0.13% among 340,000; gsp mutant cells, cAMP HTRF, 30 min; AID 624287, 2012; active = well fitted activation curve with a large enough effect; inconclusive = small, poorly fitted or top-dose-only effect, or another doubt; inactive = no such curve, though single readings can be large or run the other way; cell line not stated here;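 note: phosphodiesterase inhibitor Ro 20-1724 added with compounds to block cAMP breakdown; nearly all actives have a fitted effect of over 60% in size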
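Cells in DMEM/10% FBS with G418 were pretreated with compounds in DMSO plus […] (300 uM stock) for 30 min at 37C. cAMP was measured by HTRF (cAMP-d2 plus anti-cAMP antibody-K) after 30 min at room temperature.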
TSHR antag: Antagonists of the Thyroid Stimulating Hormone Receptor: HTS campaign; Thyrotropin receptor (Homo sapiens), P16473; TSHR-expressing cells, TSH-stimulated cAMP HTRF, 2 h; hits give low values; activity change, negative = inhibition, % at 11.5 µM; hit rate 0.2% among 330,000;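 active = activity change below a set negative limit, meaning inhibition stronger than a set level, cut at about -70% in these data; inconclusive = activity change between two set negative limits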
Target sequence (P16473 whole entry, looked up): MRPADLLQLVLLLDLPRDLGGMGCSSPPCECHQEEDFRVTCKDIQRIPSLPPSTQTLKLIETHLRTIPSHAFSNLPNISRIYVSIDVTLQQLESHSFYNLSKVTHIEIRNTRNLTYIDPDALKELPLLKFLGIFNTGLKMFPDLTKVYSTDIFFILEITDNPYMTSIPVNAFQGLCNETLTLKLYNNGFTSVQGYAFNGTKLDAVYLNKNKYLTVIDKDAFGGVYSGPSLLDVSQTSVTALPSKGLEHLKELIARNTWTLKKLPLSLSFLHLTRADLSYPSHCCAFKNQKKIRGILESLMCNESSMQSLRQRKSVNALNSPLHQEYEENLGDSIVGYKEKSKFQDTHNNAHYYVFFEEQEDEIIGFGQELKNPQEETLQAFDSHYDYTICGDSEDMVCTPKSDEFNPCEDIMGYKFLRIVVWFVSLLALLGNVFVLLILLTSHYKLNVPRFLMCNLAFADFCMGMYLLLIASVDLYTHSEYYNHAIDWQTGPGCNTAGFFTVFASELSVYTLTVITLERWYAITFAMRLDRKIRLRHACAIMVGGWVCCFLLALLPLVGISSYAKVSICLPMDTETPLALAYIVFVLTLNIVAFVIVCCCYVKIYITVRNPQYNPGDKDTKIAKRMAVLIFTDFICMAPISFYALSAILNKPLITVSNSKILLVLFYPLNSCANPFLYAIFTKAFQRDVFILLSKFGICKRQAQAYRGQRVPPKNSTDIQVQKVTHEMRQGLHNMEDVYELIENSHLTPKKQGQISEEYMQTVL
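Read-out is FRET at 665 nm (cryptate excitation 337 nm) from a cryptate-tagged anti-cAMP antibody, competed by cell cAMP against cAMP-d2. Compounds are tested on freshly harvested TSHR cells challenged with 4nM TSH (EC80) for 2 hours at 37 deg C.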
gsp antagonist: qHTS for Antagonists of gsp, the Etiologic Mutation Responsible for Fibrous Dysplasia/McCune-Albright Syndrome: qHTS | Potency, µM (doses to about 76.9 µM), usual class: inhibitors | hit rate 0.4% among 340,000 | gsp-mutant cells, cAMP HTRF, 30 min; calls by dose curve; cell line not stated here;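 note: intracellular cAMP measured with PDE inhibitor Ro 20-1724 present during compound exposure; nearly all actives have a fitted effect of over 65% in size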
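Cells in G418 medium, seeded 16-24 h, 37C; buffer exchange to DPBS + 1 mM CaCl2, 0.5 mM MgCl2, 0.05% BSA; cpds in DMSO + […] (300 uM stock), 30 min 37C; HTRF cAMP detection.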
RXFP1 antag: qHTS Assay for Antagonists of the Relaxin Receptor RXFP1 | HEK293-RXFP1, relaxin-stimulated cAMP HTRF, 30 min; hits give low values | hit rate 0.59% among 350,000 | activity change, negative = inhibition, % at 57.5 µM;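 active = activity change of -60% or lower, but not beyond a set lower limit; inconclusive = change between -60% and -40%, or beyond the set limit; inactive = change above -40%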
Large screens that a line does not name were inactive; ! = not confirmed by another sample.

Nc1nc2nc(-c3ccccc3)cc(C(F)(F)F)c2s1	TSHR antag -99 (no result: gsp antagonist)
COc1ccc(OC)c(NC(=O)COC(=O)c2n[nH]c3ccccc23)c1	gsp antagonist 45µM
Cc1cc(C(F)(F)F)c2sc(N)nc2n1	none
COc1ccccc1C(=O)NCCC(=O)Nc1ccncc1	none
CCOc1ccccc1NC(=O)c1cc2ccc3cccnc3c2[nH]1	none (no result: gsp agonist, TSHR antag, gsp antagonist)
Fc1cnc(N/N=C/c2ccc(-c3ccc(Br)cc3)o2)nc1N1CCOCC1	none
COc1ccc(-c2noc(C3CC(=O)N(c4ccc5c(c4)OCCO5)C3)n2)c(OC)c1 (stereo not drawn)	none (no result: gsp agonist, TSHR antag, gsp antagonist)
CCCOc1cccc(-c2nc3ccccc3c(=O)o2)c1	gsp antagonist inconclusive, RXFP1 antag -84
CCC(=O)N1CCN(c2ccccc2NC(=O)c2ccc(-c3cccc([N+](=O)[O-])c3)o2)CC1	gsp antagonist 5.6µM
CC(C)C[C@H](NC(=O)[C@H](Cc1ccccc1)NC(=O)c1cnccn1)B(O)O	none (no result: RXFP1 ag, gsp agonist, TSHR antag, gsp antagonist)
COc1ccc(-c2csc(N(CCCN(C)C)C(=O)c3ccc(C(C)(C)C)cc3)n2)cc1	RXFP1 antag -65
CCc1ccc2oc(-c3ccc(OC)cc3)cc(=Nc3c(C)n(C)n(-c4ccccc4)c3=O)c2c1	gsp antagonist 28µM
CC(=O)N1CC(=O)N=C1SCC(=O)Nc1nc(C)c(-c2ccccc2)s1	gsp antagonist inconclusive, RXFP1 antag -110
CC(C)c1ccc(/C=N/n2c(COc3ccccc3)n[nH]c2=S)cc1	gsp antagonist inconclusive, RXFP1 antag -61
Cc1ccc(NC(=O)Cn2nnc(C(=O)NCc3ccc4c(c3)OCO4)c2N)cc1	gsp agonist inconclusive, gsp antagonist inconclusive
COc1ccc(N(C(=O)c2snc(C(N)=O)c2N)C(C(=O)NCC2CCCO2)c2ccc(C)o2)cc1OC (stereo not drawn)	none
CCOc1ccc2oc(C(=O)OCC(=O)N3C(C)CCCC3C)c(C)c2c1 (stereo not drawn)	gsp agonist inconclusive, TSHR antag -79, gsp antagonist inconclusive
O=C(CN1C(=O)c2cccc3cccc(c23)C1=O)NCCCO	gsp agonist 14µM
Cc1ccc(C)c(Cn2c3ccccc3c3cnn(CC(=O)NC4CCCCCC4)c(=O)c32)c1	none (no result: gsp agonist, TSHR antag, gsp antagonist)
CC(=O)N1CCc2c(sc3c2c(=O)n(-c2ccccc2C)c(=O)n3CC(=O)c2ccccc2)C1	none (no result: gsp agonist, TSHR antag, gsp antagonist, RXFP1 antag)
O=c1c2ccccc2n(Cc2cccc(F)c2)c(=O)n1Cc1ccccc1Cl	none (no result: gsp agonist, TSHR antag, gsp antagonist)
O=C(NC(=S)Nc1ccc2oc(-c3ccncc3)nc2c1)c1ccccc1F	gsp antagonist 32µM
CC(C)(C)c1nc(SCC(=O)N2CCCC2)c2ccccc2n1	none (no result: gsp antagonist)
CN(C)C(=O)CNC(=O)Cc1ccccc1	none (no result: RXFP1 ag, gsp agonist, TSHR antag, gsp antagonist)
CCOC(=O)c1[nH]c2cc(OC)c(OC)cc2c1NC(=O)c1ccc2c(c1)OCO2	TSHR antag -75
N#Cc1nccnc1S(=O)(=O)c1cccs1	TSHR antag -87
CC1=CSC2=NC(=O)/C(=C/c3cccc(OC(=O)c4ccco4)c3)C(=N)N12	RXFP1 antag -80
CCOc1cc(N2CCOCC2)c(OCC)cc1NC(=O)c1cccc(S(=O)(=O)N2CC(C)OC(C)C2)c1 (stereo not drawn)	none (no result: RXFP1 ag, TSHR antag, gsp antagonist)
CCCCCCCCC/C(=N\O)c1ccccn1	RXFP1 antag -69
CCc1nonc1NC(=O)c1oc2ccc(Br)cc2c1C	RXFP1 ag 25µM!
CN(C)CCCN(C(=O)c1ccco1)c1nc(-c2ccc(Cl)cc2)cs1	TSHR antag -121
Cc1ccc(-c2csc(N(CCCN(C)C)C(=O)c3ccco3)n2)cc1	RXFP1 antag inconclusive
CCn1c2ccccc2c2cc(/C=N/NC(=O)c3ccncc3)ccc21	none (no result: gsp antagonist)
COc1cccc(-c2nc(SCC(=O)Nc3nc(-c4ccccc4)c(C)s3)[nH]c(=O)c2C#N)c1	RXFP1 antag -71

High-throughput results as filed in PubChem.
